Among the data in PubChem BioAssay (NCATS) are Potency, outcome and activation values, retold here.

Unmarked numbers belong to inactive results. Results filed as inconclusive are left out. Activity calls are given as the source filed them. Unless noted, the call rests on the fitted dose curve; in most records, active means well fitted curve in the direction sought with a large enough effect; inconclusive means small, poorly fitted or top-dose-only effect, or another doubt; inactive means no such curve, though single readings can be large; an effect the other way counts as inactive or inconclusive.

The target of assay [1] is Cytochrome P450 2C19 (Homo sapiens) (UniProt P33261). The assay is described as follows: qHTS Assay for Inhibitors and Substrates of Cytochrome P450 2C19 (AID 899). Further: nearly all actives have a fitted effect of over 60% in size. Further: potency means the concentration at half of the fitted maximal effect. Put shortly: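 Reactions contain 5nM enzyme, 10uM Luciferin-H EGE (KM) and 50mM KPO4; compound preincubates 10 min at 37C, NADPH regeneration starts turnover for 60 min. Luminescence after detection reagent gives activity.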
Chain of Cytochrome P450 2C19 (Homo sapiens) (P33261 whole entry, looked up): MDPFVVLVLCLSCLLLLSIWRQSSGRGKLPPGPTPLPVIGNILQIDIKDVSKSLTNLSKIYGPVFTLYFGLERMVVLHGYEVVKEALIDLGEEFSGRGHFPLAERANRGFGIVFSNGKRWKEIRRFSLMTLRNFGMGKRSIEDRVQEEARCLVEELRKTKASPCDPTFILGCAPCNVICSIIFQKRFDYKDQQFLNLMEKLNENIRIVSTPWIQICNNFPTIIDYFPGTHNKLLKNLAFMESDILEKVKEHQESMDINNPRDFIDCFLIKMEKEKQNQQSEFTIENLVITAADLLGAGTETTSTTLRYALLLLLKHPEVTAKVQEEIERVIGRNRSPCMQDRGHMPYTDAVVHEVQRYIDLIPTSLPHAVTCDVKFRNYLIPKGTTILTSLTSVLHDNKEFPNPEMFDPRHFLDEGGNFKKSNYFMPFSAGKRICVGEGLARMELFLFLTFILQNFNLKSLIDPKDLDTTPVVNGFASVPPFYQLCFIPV
Background: qHTS replaces the single test concentration by a dilution series.

Assay [2] deals with DNA repair nuclease/redox regulator APEX1 (Homo sapiens) (UniProt P27695). The assay can be described thus: qHTS Validation Assay for Inhibitors of the Human Apurinic/apyrimidinic Endonuclease 1 (APE1) (AID 1705; further: potency means the concentration at half of the fitted maximal effect). Put shortly: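 Substrate: 50 nM final fluorophore/quencher THF-abasic duplex. Enzyme preincubated with compounds 15 min, RT. Progress derived from fluorescence difference, third minus first kinetic read.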
Chain of DNA repair nuclease/redox regulator APEX1 (Homo sapiens) (P27695 whole entry, looked up): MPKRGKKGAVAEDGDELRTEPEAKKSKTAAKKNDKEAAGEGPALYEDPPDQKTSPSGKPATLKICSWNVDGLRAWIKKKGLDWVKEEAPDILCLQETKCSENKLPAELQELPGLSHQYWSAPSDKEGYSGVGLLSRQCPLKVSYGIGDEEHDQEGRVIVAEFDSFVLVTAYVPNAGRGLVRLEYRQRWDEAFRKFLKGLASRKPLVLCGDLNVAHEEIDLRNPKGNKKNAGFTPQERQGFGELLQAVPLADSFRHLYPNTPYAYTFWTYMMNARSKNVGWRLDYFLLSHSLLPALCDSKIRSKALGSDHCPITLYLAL

The nature of assay [3]: qHTS for differential inhibitors of proliferation of Plasmodium falciparum line 7G8 (AID 1815).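 Further: potency means the concentration at half of the fitted maximal effect; parasite growth measured after three days of incubation.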
Assay [4] is described as follows: qHTS for differential inhibitors of proliferation of Plasmodium falciparum line GB4 (AID 1816).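 Further: potency means the concentration at half of the fitted maximal effect; parasite growth measured after 72 h incubation.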 The conditions noted are these: Potency: Plasmodium falciparum GB4 proliferation inhibition.
Assay [5] in a line: qHTS for differential inhibitors of proliferation of Plasmodium falciparum line 3D7 (AID 1876). Further: potency means the concentration at half of the fitted maximal effect.
Assay [6] in a line: qHTS for differential inhibitors of proliferation of Plasmodium falciparum line Dd2 (AID 1882). Further: nearly all actives have a fitted effect of over 65% in size. Further: potency means the concentration at half of the fitted maximal effect. The conditions noted are these: Potency: Plasmodium falciparum Dd2 proliferation inhibition. The method, boiled down: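 Dd2-infected erythrocytes (0.3% parasitemia, 2.5% hematocrit final) incubated with compound 72 h at 37 C, 5% CO2; lysed with saponin/Triton buffer containing SYBR Green I, incubated overnight in the dark, then read by fluorescence (485/535 nm). Normalized to 0.29 uM artemisinin and DMSO.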

The nature of assay [7]: qHTS for differential inhibitors of proliferation of Plasmodium falciparum line W2 (AID 1883).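 Further: potency means the concentration at half of the fitted maximal effect; parasites grown with compound for 72 h before lysis and staining.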 The conditions noted are these: Potency: Plasmodium falciparum W2 proliferation inhibition.
Assay [8] can be described thus: qHTS for differential inhibitors of proliferation of Plasmodium falciparum line HB3 (AID 1886).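 Further: potency means the concentration at half of the fitted maximal effect; parasites grown with compound for 72 h before SYBR Green readout.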 The conditions noted are these: Potency: Plasmodium falciparum HB3 proliferation inhibition.
The target of assay [9] is Ferritin light chain (Equus caballus) (UniProt P02791). The assay is described as follows: qHTS Validation Assay for Identification of Novel General Anesthetics (AID 2323). Further: series mostly up to about 77 µM; on the % scale 0 is the no-effect control and ±100 the full control effect. The method, boiled down: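 Normalized fluorescence response, scaled between free 1-AMA and 1-AMA/apoferritin complex, fitted to a four-parameter Hill equation for concentration-effect values. Binding mix: 10 uM horse-spleen apoferritin, 50% saturated 1-AMA in PBS; read 380/535 nm after 10 min.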
Chain of Ferritin light chain (Equus caballus) (P02791 2-175 limits assumed): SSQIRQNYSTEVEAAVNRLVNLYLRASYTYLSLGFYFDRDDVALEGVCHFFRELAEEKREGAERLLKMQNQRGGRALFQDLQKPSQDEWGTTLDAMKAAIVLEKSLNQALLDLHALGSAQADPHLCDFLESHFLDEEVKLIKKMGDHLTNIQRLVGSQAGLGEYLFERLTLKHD

Assay [10] deals with ATP-dependent DNA helicase Q1 (Homo sapiens) (UniProt P46063). The assay is described as follows: qHTS Validation Assay for Inhibitors of RecQ-Like Dna Helicase 1 (RECQ1) (AID 2353).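 Further: plate controls were DMSO vehicle for no effect and enzyme-free control for full effect.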 Put shortly: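 50 nM RECQ1T1 preincubated 15 min with compound in Tris pH 8.0 buffer with MgCl2, DTT, Tween-20 and 2.5 ug/ml poly(dI-dC); started with 200 nM TAMRA/BHQ-2 forked duplex and 2 mM ATP. Unwinding read as fluorescence (525/598 nm), two reads 2 h apart.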
Chain of ATP-dependent DNA helicase Q1 (Homo sapiens) (P46063 whole entry, looked up): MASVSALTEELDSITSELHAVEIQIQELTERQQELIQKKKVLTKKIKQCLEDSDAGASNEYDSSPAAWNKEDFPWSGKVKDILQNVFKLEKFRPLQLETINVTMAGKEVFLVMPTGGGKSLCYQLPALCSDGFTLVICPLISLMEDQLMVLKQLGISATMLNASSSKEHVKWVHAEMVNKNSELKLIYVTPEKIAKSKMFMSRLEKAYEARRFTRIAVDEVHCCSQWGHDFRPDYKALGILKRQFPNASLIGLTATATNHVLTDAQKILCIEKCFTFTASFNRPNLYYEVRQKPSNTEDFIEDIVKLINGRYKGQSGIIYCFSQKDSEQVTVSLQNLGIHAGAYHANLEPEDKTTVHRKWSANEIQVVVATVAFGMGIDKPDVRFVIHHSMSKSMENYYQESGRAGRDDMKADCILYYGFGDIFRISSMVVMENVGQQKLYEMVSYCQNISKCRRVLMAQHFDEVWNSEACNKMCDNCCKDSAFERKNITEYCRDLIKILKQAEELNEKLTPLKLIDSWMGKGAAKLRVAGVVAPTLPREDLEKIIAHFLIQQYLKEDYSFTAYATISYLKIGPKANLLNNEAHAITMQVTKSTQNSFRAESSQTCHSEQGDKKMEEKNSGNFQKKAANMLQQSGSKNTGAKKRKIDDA

Assay [11] in a line: Validation screen for inhibitors of Lassa infection (AID 463096; calls by dose curve; further: on the % scale 0 is the no-effect control and ±100 the full control effect).
A short description of assay [12]: Quantitative high throughput screen for delayed death inhibitors of the malarial parasite plastid, 96 hour incubation (AID 488745). Further: nearly all actives have a fitted effect of over 70% in size. Further: potency means the concentration at half of the fitted maximal effect. Put shortly:
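Luciferase-expressing P. falciparum in erythrocytes (2% hematocrit, 0.1% parasitemia) incubated with compound for 96 h at 37 C, 5% CO2, in RPMI 1640 with 0.5% Albumax. Growth inhibition read as decreased luminescence.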

Assay [13] has as its target Transient receptor potential cation channel subfamily V member 1 (Homo sapiens) (UniProt Q8NER1). The assay can be described thus: HTS Assay for Compounds that Act as Enhancers of the Vanilloid Receptor 1 (AID 488979). Further: 0% is about no effect. Put shortly:
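Calcium influx kinetics via Fluo-8 (480/520 nm) in TRPV1-expressing cells, 2000/well cultured overnight at 35.5C. Compound-alone read 3 min (agonist phase), followed by EC20 capsaicin challenge for 2 min (enhancer phase).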

The target of assay [14] is Thyrotropin receptor (Homo sapiens) (UniProt P16473). The assay can be described thus: qHTS Assay for Antagonists of the Thyroid Stimulating Hormone Receptor (AID 488980). Further: series mostly up to about 58 µM; 0% is about no effect. The method, boiled down:
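Inhibition of TSH-stimulated cAMP accumulation was quantified by homogeneous time-resolved FRET in TSHR-transfected HEK293 cells. Agonist: TSH, 4 nM final (EC80).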

Assay [15] has as its target Thyrotropin-releasing hormone receptor (Homo sapiens) (UniProt P34981). The assay is described as follows: qHTS for Small Molecule Agonists and Allosteric Enhancers of Human TRH Receptor: Validation Screen for Agonists (AID 493127;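 active means calcium activation more than 3 SD above the typical response in the agonist read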; further: 0% is about no effect). The conditions noted are these: TRH receptor agonist cell assay; at 2 µM; active compounds read high. Put shortly:
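TRHR cells loaded with fluo-8 calcium dye; FDSS kinetic fluorescence (Ex 480/Em 530) read at 1 s/cycle after 23 nL compound addition. Agonist-mode calcium response recorded before the 10 nM TRH (EC20) addition.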

Assay [16] has as its target Galactokinase (Homo sapiens) (UniProt P51570). The assay can be described thus: qHTS Validation Assay for Inhibitors of Human Galactokinase (GALK) (AID 493189). Further: 0% is about no effect. Put shortly: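 Enzyme activity is inferred from ATP consumption: human GALK phosphorylates galactose (100 uM) using 35 uM ATP for 1 h at room temperature, and luciferase-based Kinase-Glo Plus reports unconsumed ATP.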

Assay [17] concerns the target Voltage-gated inwardly rectifying potassium channel KCNH2 (Homo sapiens) (UniProt Q12809). The assay can be described thus: qHTS Assay for Small Molecule Inhibitors of the Human hERG Channel Activity (AID 588834).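 Further: lower thallium flux fluorescence means stronger hERG block; nearly all actives have a fitted effect of over 50% in size.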 Further: potency means the concentration at half of the fitted maximal effect. The method, boiled down:
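Blockade is seen as reduced FluxOR thallium-flux fluorescence in U2OS cells expressing hERG from a BacMam construct, in Opti-MEM with 2% FCS. Concentration-response data fitted to the Hill equation for AC50.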

The target of assay [18] is DNA dC->dU-editing enzyme APOBEC-3G (Homo sapiens) (UniProt Q9HC16). The assay is described as follows: qHTS for inhibitors of Vif-A3G interactions: Validation (AID 588379). Further: 0% is about no effect. The method, boiled down:
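HeLa cells stably expressing Vif and A3G-eYFP, 700 cells/well, incubated overnight at 37 deg C, then exposed to compound overnight at 37 deg C. Inhibition of Vif-mediated degradation read as increased yellow fluorescence (Ex 488/Em 500-530) by laser-scanning cytometry.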

Assay [19] is described as follows: qHTS for differential inhibitors of proliferation of Plasmodium falciparum line D10 (AID 1877).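 Further: potency means the concentration at half of the fitted maximal effect; parasites grown with compound for 72 h before DNA staining.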
Assay [20] deals with Rap guanine nucleotide exchange factor 3 (Homo sapiens) (UniProt O95398). The assay can be described thus: Confirmatory qHTS for agonist of cAMP-regulated guanine nucleotide exchange factor 3 (EPAC1) (AID 1645881).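 Further: EPAC1 catalysed release of BODIPY-GDP from Rap1B seen as fluorescence loss; 100% = effect of cAMP agonist control; nearly all actives have a fitted effect of over 75% in size.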

Chain of Transient receptor potential cation channel subfamily V member 1 (Homo sapiens) (Q8NER1 whole entry, looked up): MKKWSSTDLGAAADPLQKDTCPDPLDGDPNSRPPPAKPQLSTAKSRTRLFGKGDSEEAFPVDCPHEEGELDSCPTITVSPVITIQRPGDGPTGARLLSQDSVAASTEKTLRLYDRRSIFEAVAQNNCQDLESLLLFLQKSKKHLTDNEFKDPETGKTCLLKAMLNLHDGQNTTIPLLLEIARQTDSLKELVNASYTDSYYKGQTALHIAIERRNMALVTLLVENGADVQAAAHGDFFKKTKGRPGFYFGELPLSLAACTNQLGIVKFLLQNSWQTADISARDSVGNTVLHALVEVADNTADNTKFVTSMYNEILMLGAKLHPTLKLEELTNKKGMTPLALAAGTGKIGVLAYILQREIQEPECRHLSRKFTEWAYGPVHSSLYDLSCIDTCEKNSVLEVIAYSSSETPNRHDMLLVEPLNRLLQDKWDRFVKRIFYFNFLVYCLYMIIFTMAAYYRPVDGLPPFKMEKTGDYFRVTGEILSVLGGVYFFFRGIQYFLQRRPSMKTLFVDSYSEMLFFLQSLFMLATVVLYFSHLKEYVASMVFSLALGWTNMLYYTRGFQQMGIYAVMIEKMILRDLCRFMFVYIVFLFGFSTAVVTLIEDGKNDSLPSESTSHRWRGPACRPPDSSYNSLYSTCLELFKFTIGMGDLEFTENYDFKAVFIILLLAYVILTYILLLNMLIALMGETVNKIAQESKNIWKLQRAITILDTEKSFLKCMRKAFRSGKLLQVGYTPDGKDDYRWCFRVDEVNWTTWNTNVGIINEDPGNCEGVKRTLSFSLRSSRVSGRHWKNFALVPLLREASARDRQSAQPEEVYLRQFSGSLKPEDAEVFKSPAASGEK
Chain of Galactokinase (Homo sapiens) (P51570 whole entry, looked up): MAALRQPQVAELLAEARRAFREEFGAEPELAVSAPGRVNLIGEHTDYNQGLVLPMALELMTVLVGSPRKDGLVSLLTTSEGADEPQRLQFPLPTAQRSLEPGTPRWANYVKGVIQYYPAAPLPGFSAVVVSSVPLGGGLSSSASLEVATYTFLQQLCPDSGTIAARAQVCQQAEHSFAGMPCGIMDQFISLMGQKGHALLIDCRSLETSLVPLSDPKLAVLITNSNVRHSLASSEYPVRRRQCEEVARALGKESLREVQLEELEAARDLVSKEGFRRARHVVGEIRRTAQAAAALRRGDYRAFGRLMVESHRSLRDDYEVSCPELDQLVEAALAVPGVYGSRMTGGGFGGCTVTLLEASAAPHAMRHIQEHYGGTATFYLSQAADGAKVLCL
Chain of Thyrotropin-releasing hormone receptor (Homo sapiens) (P34981 whole entry, looked up): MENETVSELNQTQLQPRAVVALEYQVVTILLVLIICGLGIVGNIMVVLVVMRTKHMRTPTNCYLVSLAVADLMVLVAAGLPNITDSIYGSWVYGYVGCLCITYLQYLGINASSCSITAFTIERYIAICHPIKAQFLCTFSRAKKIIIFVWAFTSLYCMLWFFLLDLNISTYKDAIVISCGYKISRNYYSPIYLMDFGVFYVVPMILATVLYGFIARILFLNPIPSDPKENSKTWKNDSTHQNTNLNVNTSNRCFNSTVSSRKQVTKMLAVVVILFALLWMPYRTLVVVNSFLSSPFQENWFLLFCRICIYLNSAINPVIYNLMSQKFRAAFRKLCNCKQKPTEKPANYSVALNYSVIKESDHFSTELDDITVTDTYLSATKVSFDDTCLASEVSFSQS
Chain of Thyrotropin receptor (Homo sapiens) (P16473 whole entry, looked up): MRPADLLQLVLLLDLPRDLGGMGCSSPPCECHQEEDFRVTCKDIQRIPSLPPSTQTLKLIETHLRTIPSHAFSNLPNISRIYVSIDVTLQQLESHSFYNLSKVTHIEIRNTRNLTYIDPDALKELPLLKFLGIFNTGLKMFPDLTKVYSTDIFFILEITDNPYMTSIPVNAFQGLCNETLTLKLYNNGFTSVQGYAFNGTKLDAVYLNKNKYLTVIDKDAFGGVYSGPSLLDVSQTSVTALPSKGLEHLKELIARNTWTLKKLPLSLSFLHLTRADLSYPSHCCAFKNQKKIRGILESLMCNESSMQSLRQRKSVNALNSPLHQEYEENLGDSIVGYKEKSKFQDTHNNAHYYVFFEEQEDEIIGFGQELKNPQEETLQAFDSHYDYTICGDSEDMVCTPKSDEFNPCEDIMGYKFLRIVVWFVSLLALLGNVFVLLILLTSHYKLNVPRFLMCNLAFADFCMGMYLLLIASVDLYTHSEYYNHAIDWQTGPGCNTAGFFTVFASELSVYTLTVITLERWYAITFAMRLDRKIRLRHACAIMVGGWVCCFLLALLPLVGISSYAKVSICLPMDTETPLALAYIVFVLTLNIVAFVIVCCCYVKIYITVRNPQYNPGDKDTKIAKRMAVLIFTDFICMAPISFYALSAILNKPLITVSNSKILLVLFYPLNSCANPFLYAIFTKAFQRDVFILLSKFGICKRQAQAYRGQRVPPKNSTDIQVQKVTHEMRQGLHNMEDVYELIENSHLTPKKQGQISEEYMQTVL
Chain of DNA dC->dU-editing enzyme APOBEC-3G (Homo sapiens) (Q9HC16 whole entry, looked up): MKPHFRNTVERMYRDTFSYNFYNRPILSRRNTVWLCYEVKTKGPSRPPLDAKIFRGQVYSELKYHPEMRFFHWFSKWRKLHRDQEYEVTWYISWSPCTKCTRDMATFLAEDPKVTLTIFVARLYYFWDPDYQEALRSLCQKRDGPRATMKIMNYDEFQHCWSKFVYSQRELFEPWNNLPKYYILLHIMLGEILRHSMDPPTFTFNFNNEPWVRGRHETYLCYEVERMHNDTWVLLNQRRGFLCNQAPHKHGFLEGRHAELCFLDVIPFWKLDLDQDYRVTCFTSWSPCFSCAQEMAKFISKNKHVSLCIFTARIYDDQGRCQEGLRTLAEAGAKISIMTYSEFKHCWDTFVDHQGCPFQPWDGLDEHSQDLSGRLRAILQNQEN

Turning to `Cc1ccccc1-c1cncnc1NCCc1cnc[nH]1`, the Potency in assay [1] is 0.0501 µM (active).
Take `CC(C)NC(=O)N1CC[C@@]2(CCCNC2)C1`: the Potency entry in assay [1] is “inactive”.
Turning to `Clc1ccccc1-c1cncnc1NCCc1cnc[nH]1`, the Potency in assay [1] was 0.0126 µM (active).
In the case of `CCc1c(C(=O)OC)ncc2[nH]c3cc(OC)c(OC)cc3c12`, the Potency is 6.31 µM (active) in [2]; 7.94 µM (active) in [3]; 12.6 µM (active) in [4]; 12.6 µM (active) in assay [5]; 7.94 µM (active) in assay [7]; 10 µM (active) in assay [8]. Moreover, the Potency result in assay [6], in [9], in [11], in [12] and in assay [17] was “inactive” each time. The compound was called inactive in assay [10], in assay [13], in [14] and in assay [16]. Also, the activation in assay [15] is 0.312%.
In the case of `N#Cc1cccc(NC(=O)N2CC[C@@]3(CCCN(C(=O)Oc4ccccc4)C3)C2)c1`, the Potency entry in assay [1] was “inactive”.
With `c1ccc(CN2CCC3(CCNCC3)CC2)cc1`, the Potency in assay [1] was 5.01 µM (active).
The same measure, in the same setting: the result for `O=C(c1ccco1)N1CCC[C@@]2(CCN(Cc3ccncc3)C2)C1` reads 2.51 µM (active).
As to `O=C(O)C1=CCCN(CCOC(c2ccc(C(F)(F)F)cc2)c2ccc(C(F)(F)F)cc2)C1`, the result in [18] was inactive.
`CCCN1CCc2cc(O)cc3c2C1Cc1ccc(O)c(O)c1-3` (stereo not given): the Potency entry in assay [2], in assay [9] and in [11] was “inactive” in each case. Also, the Potency was 5.01 µM (active) in assay [3]; 3.16 µM (active) in [4]; 2.51 µM (active) in assay [5]; 3.98 µM (active) in [19]; 8.91 µM (active) in assay [6]; 3.55 µM (active) in [7]. Also, the Potency in [8] is 3.55 µM (active); in [12] it was 3.29 µM (active); in [17], 7.08 µM (active). The compound was called inactive in [10], in assay [13], in assay [14] and in assay [16]. Further, in assay [15], the activation is 0.375%.
As for `CC(=O)OC1CC2C(C)(C)C(=O)C=C[C@]2(C)C2CC[C@]3(C)C(=CC(=O)OC3c3ccoc3)[C@]12C` (stereo not given in full), the Potency result in [20] was “inactive”.
For the compound `C=CCc1ccc2c(c1)OCO2`, the Potency result in [17] was “inactive”.
As for `CCCN1CCc2cccc3c2C1Cc1ccc(O)c(O)c1-3` (stereo not given), the Potency entry in assay [2], in assay [9] and in assay [11] was “inactive” each time. Besides, the Potency in assay [3] is 2.24 µM (active); in assay [4] it was 2 µM (active); in [5], 2.51 µM (active); in assay [19], 2.51 µM (active); in assay [6] it was 3.16 µM (active); in assay [7], 2 µM (active). Further, the Potency in assay [8] was 2 µM (active); in assay [12], 2.94 µM (active). The compound was classed as inactive in [10], in [13], in [14] and in assay [16]. Further, the activation in assay [15] was 1.44%.
Regarding `O=C1c2ccccc2-c2cccc3cccc1c23`, the Potency result in [20] was “inactive”.
As for `Cc1nnc2ccc(-c3cccc(C(F)(F)F)c3)nn12`, the call in [18] was inactive.
